NALP1 yeast inh: blocks the NALP1 inflammasome reconstituted in yeast. S. cerevisiae NALP1/ASC/caspase-1 growth, X-gal OD620, 72 h. inhibition, % at 10 µM. hit rate 0.61% among 280,000. AID 2071; in the data active = inhibition mostly above about 24%, no sharp cut-off; inactive = mostly below about 32%
SUMO Mot1 rescue: SUMOylation pathway inhibition by Mot1-301 growth rescue | growth rescue, % at 18.8 µM | hit rate 1% among 320,000 | S. cerevisiae Mot1-301 growth rescue, ATP luminescence, 38.5C; percent above DMSO median, 100 means doubled;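 active = every valid replicate shows activation above 250% relative to neutral control wells; inactive = the rest, any valid replicate at or below 250%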;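 note: OY570 slx delta 5 strain wells were the positive control but not used for scaling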
CHT block: inhibits the human high affinity choline transporter. B-score at 10 µM. CHT-expressing cells, membrane potential dye, choline response; hits give low values. AID 488975. hit rate 0.86% among 310,000;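 active = B-score over 3 SD under the library average, and starting fluorescence ratio not unusually high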;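 note: choline stimulus applied at its EC90 after an EC20 pre-addition; B-score computed on integrated fluorescence ratio after choline addition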
Target sequence (Q9GZV3 whole entry, looked up): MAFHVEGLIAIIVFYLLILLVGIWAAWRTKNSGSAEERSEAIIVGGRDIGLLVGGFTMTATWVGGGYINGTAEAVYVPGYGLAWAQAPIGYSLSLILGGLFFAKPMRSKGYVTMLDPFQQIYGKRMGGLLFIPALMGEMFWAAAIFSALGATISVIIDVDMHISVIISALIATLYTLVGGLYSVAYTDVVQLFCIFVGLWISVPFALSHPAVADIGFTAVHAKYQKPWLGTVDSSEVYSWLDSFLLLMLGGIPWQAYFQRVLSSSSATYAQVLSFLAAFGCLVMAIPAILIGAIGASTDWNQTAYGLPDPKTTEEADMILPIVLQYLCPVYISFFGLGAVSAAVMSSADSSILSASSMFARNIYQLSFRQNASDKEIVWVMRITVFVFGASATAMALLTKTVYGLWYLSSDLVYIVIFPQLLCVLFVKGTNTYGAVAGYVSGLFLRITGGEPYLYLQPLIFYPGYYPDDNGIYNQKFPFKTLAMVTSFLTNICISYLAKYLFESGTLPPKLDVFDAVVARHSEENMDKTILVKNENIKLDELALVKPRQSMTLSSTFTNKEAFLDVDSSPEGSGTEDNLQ
NALP3 yeast inh: blocks the NALP3 inflammasome reconstituted in yeast; inhibition, % at 10 µM; hit rate 0.39% among 330,000; Yeast reconstituted NLRP3/ASC/caspase-1, beta-gal luminescence, 24 h; AID 2825;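 active = inhibition of 50% or more; inactive = inhibition below 50%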;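 note: plate controls were induced DMSO wells for no effect and uninduced yeast grown without galactose for full effect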
Bfl-1 A1 inh: inhibitors of the anti-apoptotic protein A1, read as caspase activation. hit rate 0.066% among 330,000. MEF A1-2A-BIM cells, Caspase-Glo 3/7 luminescence, 3 h; percent of clofoctol response, vehicle zero. caspase activation, % (no concentration beside the values). AID 2462;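 active = over half of replicate activation scores above 10%, or exactly half above 10 with the replicate mean above 10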
CHT PAM: human CHT allosteric activation. Q9GZV3. CHT-expressing cells, membrane potential dye, choline EC20; hits give high values; LV-AA mutant CHT in HEK293 cells. B-score at 10 µM. hit rate 0.49% among 310,000;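 active = initial fluorescence not abnormally high and integrated response B-score, plate-corrected, over 3 SD above library mean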
NALP3 yeast conf: NALP3 inhibition confirmation in yeast; inhibition, % at 10 µM; shares compounds with NALP3 yeast inh; yeast expressing human NALP3, luminescence; hit rate 81% among 1,300; AID 435006; in the data active = inhibition above about 48%
Casp1 ASC ctr: caspase-1-ASC yeast counter-screen hit; shares compounds with NALP3 yeast inh; yeast expressing Caspase-1-ASC, luminescence counter screen; inhibition, % at 10 µM; hit rate 66% among 1,000; AID 488784
NALP3 retest: retest-confirmed inhibitor of NALP3 in yeast; shares compounds with NALP3 yeast inh; yeast expressing human NALP3, luminescence read-out; inhibition, % at 10 µM; hit rate 53% among 1,000; AID 488794
Numbers without * were called inactive. Hits are enriched below; roughly 3% of the tested compounds scored in any of these assays. Cut-off read from the data, not from the text of the source, unless noted: active = inhibition above about 50%; inactive = the rest.

Results for CC(=O)N1CCN(c2cc(N3CCCC3)c(F)cc2[N+](=O)[O-])CC1 ?
NALP1 yeast inh: 17; SUMO Mot1 rescue: 61; CHT block: inactive; NALP3 yeast inh: 12; Bfl-1 A1 inh: 0; CHT PAM: inactive

Results for Cc1ccc2sc(N(CCCN(C)C)C(=O)CCS(=O)(=O)c3ccccc3)nc2c1C ?
NALP1 yeast inh: 84*; SUMO Mot1 rescue: 43; CHT block: inactive; NALP3 yeast inh: 53*; Bfl-1 A1 inh: 0; CHT PAM: inactive; NALP3 yeast conf: 77*; Casp1 ASC ctr: 66*; NALP3 retest: 54*

How did CC(C)(C)Nc1ncnc2c1cnn2-c1ccccc1 do in these assays?
SUMO Mot1 rescue: -5; CHT block: inactive; NALP3 yeast inh: 66*; Bfl-1 A1 inh: -1; CHT PAM: inactive; NALP3 yeast conf: 74*; Casp1 ASC ctr: 80*; NALP3 retest: 73*

What do the screens show for `COc1ccc(C(=O)OCC(=O)Nc2ccc3[nH]c(=O)[nH]c3c2)cc1`?
SUMO Mot1 rescue: -2; CHT block: inactive; NALP3 yeast inh: 23; Bfl-1 A1 inh: 0; CHT PAM: inactive

What do the screens show for `Cc1ccc(C)c(NC(=O)c2ccc(S(=O)(=O)C(F)F)cc2)c1`?
NALP1 yeast inh: 24; SUMO Mot1 rescue: 2; CHT block: inactive; NALP3 yeast inh: 53*; Bfl-1 A1 inh: -1; CHT PAM: inactive; NALP3 yeast conf: 65*; Casp1 ASC ctr: 46; NALP3 retest: 43

Results for CCOC(=O)c1ccc2c(c1)nc(COc1ccc(OC)cc1)n2CC ?
NALP1 yeast inh: -34; CHT block: inactive; NALP3 yeast inh: 61*; CHT PAM: inactive; NALP3 yeast conf: 61*; Casp1 ASC ctr: 42; NALP3 retest: 50

Results for CCc1ccc(CN(C)C(=O)c2cc(COc3c(F)cccc3F)on2)cc1 ?
NALP1 yeast inh: 8; SUMO Mot1 rescue: 8; CHT block: inactive; NALP3 yeast inh: 13; Bfl-1 A1 inh: -1; CHT PAM: inactive

Results for N#CCC(=O)Nc1ccc(C(=O)OCC(=O)N(C2CCCCC2)C2CCCCC2)cc1 ?
NALP1 yeast inh: -1; SUMO Mot1 rescue: -12; CHT block: inactive; NALP3 yeast inh: 8; Bfl-1 A1 inh: -1; CHT PAM: inactive

What do the screens show for `O=C(/C=C/c1ccccc1)Oc1cccc2cccnc12`?
NALP1 yeast inh: -22; SUMO Mot1 rescue: -15; CHT block: inactive; NALP3 yeast inh: 35; Bfl-1 A1 inh: 0; CHT PAM: inactive

What do the screens show for `Cc1ccc(CNC(=O)c2ccc(N3CCC4(CC3)CC(c3cccc(Br)c3)=NO4)c(NC(=O)c3cccc(C)c3)c2)cc1`?
SUMO Mot1 rescue: -8; CHT block: inactive; NALP3 yeast inh: 6; Bfl-1 A1 inh: 0; CHT PAM: inactive

How did O=C(CCCn1c(=O)[nH]c2ccccc2c1=O)NC1CCCCCC1 do in these assays?
NALP1 yeast inh: 26; SUMO Mot1 rescue: 58; CHT block: inactive; NALP3 yeast inh: -3; Bfl-1 A1 inh: 1; CHT PAM: inactive

Results for CC1CCc2c(nc3sc4c(c3c2N)CCCC4)C1 (configuration not stated) ?
NALP1 yeast inh: 42*; SUMO Mot1 rescue: 9; CHT block: inactive; NALP3 yeast inh: 54*; Bfl-1 A1 inh: -2; CHT PAM: inactive; NALP3 yeast conf: 77*; Casp1 ASC ctr: 67*; NALP3 retest: 58*

How did Cc1ccc(S(=O)(=O)N(C)/N=C2/C(=O)N(CC(=O)O)c3ccccc32)cc1 do in these assays?
NALP1 yeast inh: 17; SUMO Mot1 rescue: -30; CHT block: inactive; NALP3 yeast inh: -1; Bfl-1 A1 inh: -1; CHT PAM: inactive

Results for COC(=O)CNc1cc(S(=O)(=O)N2CCCCC2)ccc1Oc1ccc(C(=O)OC)cc1 ?
NALP1 yeast inh: 31; SUMO Mot1 rescue: 125; CHT block: inactive; NALP3 yeast inh: 66*; Bfl-1 A1 inh: 1; CHT PAM: inactive; NALP3 yeast conf: 70*; Casp1 ASC ctr: 39; NALP3 retest: 29

How did O=c1cnn(-c2ccccc2)c(-c2ccccc2)c1 do in these assays?
NALP1 yeast inh: 2; SUMO Mot1 rescue: -4; CHT block: inactive; NALP3 yeast inh: 56*; Bfl-1 A1 inh: 0; CHT PAM: inactive; NALP3 yeast conf: 79*; Casp1 ASC ctr: 59*; NALP3 retest: 56*

What do the screens show for `O=C(Nc1nnc(-c2ccco2)s1)c1ccccc1`?
NALP1 yeast inh: 20; SUMO Mot1 rescue: 21; CHT block: inactive; NALP3 yeast inh: 53*; Bfl-1 A1 inh: -7; CHT PAM: inactive; NALP3 yeast conf: 58*; Casp1 ASC ctr: 57*; NALP3 retest: 42

What do the screens show for `COc1ccccc1NS(=O)(=O)c1ccc(C(=O)NCC(c2cccs2)N2CCOCC2)cc1` (configuration not stated)?
SUMO Mot1 rescue: 6; NALP3 yeast inh: 11; Bfl-1 A1 inh: 0

What do the screens show for `Nc1ccc(NC(=O)c2cccs2)c(Cl)c1`?
NALP1 yeast inh: 16; SUMO Mot1 rescue: 312; CHT block: inactive; NALP3 yeast inh: 13; Bfl-1 A1 inh: -1; CHT PAM: inactive

Results for O=P(O)(CCc1ccccn1)CN1CCCCC1 ?
NALP1 yeast inh: 6; SUMO Mot1 rescue: -3; CHT block: inactive; NALP3 yeast inh: -1; Bfl-1 A1 inh: 2; CHT PAM: inactive

Results for CCN(CC)c1nc(C(N)=O)cc(-c2ccccc2)n1 ?
NALP1 yeast inh: 24; SUMO Mot1 rescue: -27; CHT block: inactive; NALP3 yeast inh: 53*; Bfl-1 A1 inh: 0; CHT PAM: inactive; NALP3 yeast conf: 41; Casp1 ASC ctr: 65*; NALP3 retest: 47

How did O=C(CSc1ncn(-c2ccccc2)n1)Nc1ccc(Br)cn1 do in these assays?
NALP1 yeast inh: 12; SUMO Mot1 rescue: 7; CHT block: inactive; NALP3 yeast inh: 75*; Bfl-1 A1 inh: 0; CHT PAM: inactive; NALP3 yeast conf: 76*; Casp1 ASC ctr: 69*; NALP3 retest: 50*

How did CS(=O)(=O)c1sc(C#N)c2c1C(=O)CC(c1ccccc1)C2 (configuration not stated) do in these assays?
NALP1 yeast inh: -12; SUMO Mot1 rescue: 358; CHT block: -7.1*; NALP3 yeast inh: 51*; Bfl-1 A1 inh: 57*; CHT PAM: inactive; NALP3 yeast conf: 39

Results for CN(CC(=O)Nc1ccccc1Cl)C(=O)COC(=O)c1nc(Cl)c(Cl)c(Cl)c1Cl ?
NALP1 yeast inh: 20; SUMO Mot1 rescue: 13; CHT block: inactive; NALP3 yeast inh: 28; Bfl-1 A1 inh: 1; CHT PAM: inactive

Screening results: PubChem BioAssay, several laboratories
